Structures are written as SMILES. Hit rate of the full screen: of about 47,000 compounds, about 200 (0.43%) were called active. Another 1% or so got no clear call; they are omitted.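 Rule for the calls: active = inhibition of aggregate fluorescence above about 70%, also judged a hit by eye on the cell image (limit read from the data, passing the limit was not always enough); inconclusive = no rule stated for this call; inactive = not judged a hit on image review.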 This excerpt belongs to a sample that is enriched for actives.

The text below walks through data of PubChem BioAssay AID853 (Columbia University Molecular Screening Center, 2007).

A short description of this assay: removal of polyQ htt aggregates in HeLa – imaging, HeLa Exon1htt(103Q)mCFP, confocal imaging, primary screen (AID 853).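 Note: cells exposed to compound for three days before fixation.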 The following applies: aggregate imaging, at 1.5 µM; fraction fluorescence in grains: measured here: aggregate grain fluorescence fraction, stronger effect = lower value; inhibition: stronger effect = higher value, zero = plate's median compound well.
In the case of `COc1ccccc1-c1nnc(SCC(=O)Nc2cc(C)on2)o1`, the fraction fluorescence in grains was determined as 16.4 and the inhibition was 15.8% (inactive).
On the same counts, the results for `Cc1cc(C)cc(OCc2nnc(SCC(=O)Nc3ccccc3)o2)c1` are 15 and 15.8% (inactive).
In the same order, the values of `Cc1cccc(N(C(=O)Cc2cccs2)C(C(=O)NC2CCCC2)c2ccsc2)c1` (stereo not drawn) are 20.3 and 34% (inactive).
On the same counts, the results for `Cc1nnc(SCC(=O)N2CCN(c3ccccc3)CC2)n1-c1ccccc1` are 45.5 and -15% (inactive).
Take `Cn1sc(NC(=O)c2ccccc2)nc1=O`: the fraction fluorescence in grains is 24.3 and the inhibition is -16.8% (inactive).
On the same counts, the results for `Cc1ccccc1NC(=O)c1cnn(-c2ccccc2)c1NC(=O)c1ccco1` are 65.2 and -45.9% (inactive).
In the same order, the values of `CCCCCCC12CCC(C(=O)O)(CC1)CC2` are 16.8 and 6% (inactive).
On the same counts, the results for `O=C(C(NS(=O)(=O)c1cccc2nsnc12)c1ccccc1)N1CCN(c2ccccn2)CC1` (stereo not drawn) are 32.5 and 12.4% (inactive).
As to `CC(Sc1nnc(Cc2ccc([N+](=O)[O-])cc2)o1)C(N)=O` (stereo not drawn), the fraction fluorescence in grains amounted to 30.7 and the inhibition is 0.3% (inactive).
Regarding `Cc1nnc(SCC(=O)NCCOc2ccc(Cl)cc2)n1-c1ccccc1`, the fraction fluorescence in grains stood at 36.3 and the inhibition was 2.1% (inactive).
`COc1cc(C2CC(=O)c3cnc(NC(C)=O)nc3C2)cc(OC)c1OC` (stereo not drawn): the fraction fluorescence in grains worked out at 28.1 and the inhibition is -57.9% (inactive).
As for `O=C(Oc1ccc([N+](=O)[O-])cc1)c1ccc2ccccc2n1`, the fraction fluorescence in grains amounted to 23.8 and the inhibition was 33% (inactive).
Take `C=CCn1c(C(C)NC(=O)CC)nc2ccccc21` (stereo not drawn): the fraction fluorescence in grains amounted to 34.1 and the inhibition is -61.6% (inactive).
In the same order, the values of `Cc1cc(Oc2ccccc2)nc(N2CCOCC2)n1` are 29.1 and 5.3% (inactive).
As to `COc1ccc(CNC(=O)CCn2cccc2)cc1`, the fraction fluorescence in grains stood at 29.6 and the inhibition is -25.4% (inactive).
On the same counts, the results for `COc1ccc(C(CNC(=O)c2cccnc2SC)N2CCOCC2)cc1` (stereo not drawn) are 16.3 and 9.2% (inactive).
In the same order, the values of `CCOc1ccc(N(CC(=O)NC2CCCCCC2)S(=O)(=O)c2c(C)[nH]c(=O)[nH]c2=O)cc1` are 41.2 and -15.2% (inactive).
In the case of `CCN(CC)c1ccc(NC(=O)c2ccc(Cl)nc2)cc1`, the fraction fluorescence in grains was found to be 60.1 and the inhibition is -95.5% (inactive).
Consider `CCOc1ccc(NC(=O)Nc2cc(C)on2)cc1`, for which the fraction fluorescence in grains came to 23.9 and the inhibition was -47.8% (inactive).
On the same counts, the results for `COc1ccc(C(=O)NC(=S)Nc2ccccc2N2CCN(S(C)(=O)=O)CC2)cc1OC` are 62.3 and -41.7% (inactive).
In the same order, the values of `COc1ccc(CCN2CNc3c(c(=O)n(C)c(=O)n3C)C2)cc1OC` are 63.1 and -203% (inactive).
`CC12c3ccccc3C(c3ccccc31)C1C(=O)N(Cc3cccnc3)C(=O)C12` (stereo not drawn): the fraction fluorescence in grains was found to be 12 and the inhibition was 60.9% (inactive).
With `O=C(CSc1nnc(-c2cccs2)n1-c1ccccc1)NCc1ccco1`, the fraction fluorescence in grains was 19.3 and the inhibition is -12.1% (inactive).
On to `O=C(CSCc1ccc(Cl)cc1)N1CCCCC1`, for which the fraction fluorescence in grains amounted to 25.4 and the inhibition was -26.2% (inactive).
In the same order, the values of `Cc1ccc(CCN2CC(C(=O)O)CC2=O)cc1` (stereo not drawn) are 14.7 and 30.2% (inactive).
On the same counts, the results for `Cc1ccc(C2NC(=S)NC3=C2N2CCC3CC2)cc1` (stereo not drawn) are 27.5 and 36.7% (inactive).
In the same order, the values of `NC1=NC(=O)C2(COC(c3ccccc3Cl)OC2)S1` (stereo not drawn) are 13.6 and 19.2% (inactive).
On to `COC(=O)c1nc2ccccc2s1`, for which the fraction fluorescence in grains stood at 22.8 and the inhibition is -27.8% (inactive).
In the same order, the values of `COc1ccc(Oc2coc3cc(OC(=O)c4cncc(Br)c4)ccc3c2=O)cc1` are 38.8 and 10.3% (inactive).
On the same counts, the results for `COc1cccc2c(=O)n(CC(=O)N3CCCCCC3)ccc12` are 40.9 and -22% (inactive).
On the same counts, the results for `CCC(c1nnnn1C1CCCC1)N(Cc1cccs1)Cc1cc2cccc(C)c2[nH]c1=O` (stereo not drawn) are 14.9 and 27.8% (inactive).
`CCOc1nc(NCCN2CCOCC2)nc(Nc2ccc(C)cc2)n1`: the fraction fluorescence in grains turned out to be 42.7 and the inhibition was -6.3% (inactive).
Regarding `CCc1c(O)cc2n(c1=O)-c1ccccc1C2(C)C`, the fraction fluorescence in grains amounted to 27.7 and the inhibition was -37.8% (inactive).
As to `CCOC(=O)C(C)Oc1cccc2c(=O)n(CC(=O)N3CCc4ccccc43)ccc12` (stereo not drawn), the fraction fluorescence in grains is 44.7 and the inhibition is -33.2% (inactive).
On to `CNc1nc(SC)nc(N(C#N)CC(=O)OC)n1`, for which the fraction fluorescence in grains came out at 30.5 and the inhibition was -71% (inactive).
On the same counts, the results for `CCC(C)(C)n1nnnc1CN1CCN(c2nc3ccc(C)cc3cc2C#N)CC1` are 29 and 23.1% (inactive).
On the same counts, the results for `O=C(CN1CCOCC1)Nc1c(-c2ccccc2)c2cc(Br)ccc2[nH]c1=O` are 37.2 and 15.7% (inactive).
On the same counts, the results for `CSc1ccc(-c2c(C#N)c(N)nc3c2c(C)nn3-c2ccccc2)cc1` are 47.5 and -12.6% (inactive).
Regarding `C[C@H](NC(=O)NCCc1ccccc1)C(=O)O`, the fraction fluorescence in grains is 5.06 and the inhibition was 70.9% (active).
Regarding `Cc1cccc(-c2nc3c(c(SCC(=O)N4CCOCC4)n2)CCCC3)c1`, the fraction fluorescence in grains worked out at 18.5 and the inhibition was -1.6% (inactive).
On the same counts, the results for `Cc1nnc(OCC(=O)NCCC2=CCCCC2)c2ccccc12` are 30.6 and 19% (inactive).
On the same counts, the results for `CCCc1cc(=O)[nH]c(SCC(=O)OCc2ccccc2)n1` are 59.2 and -54.1% (inactive).
Take `CC(C)(C)C(=O)Cn1c(NCCO)nc2ccccc21`: the fraction fluorescence in grains was found to be 13.3 and the inhibition was 30.8% (inactive).
On the same counts, the results for `Cc1cc(C)c2c(-n3cccc3)c(NC(=O)OCc3ccccc3)sc2n1` are 37.4 and -74.7% (inactive).
On the same counts, the results for `ONC(=Nc1ccc(Cl)cc1)c1ccccc1Cl` are 37.5 and 2.4% (inactive).
Take `CCOc1ccccc1C(=O)NC1CC2CCCC(C1)N2Cc1ccccc1` (stereo not drawn): the fraction fluorescence in grains turned out to be 14.9 and the inhibition was 23.5% (inactive).
As to `O=S(=O)(/C=C/c1ccccc1)NCCc1ccccn1`, the fraction fluorescence in grains is 31.8 and the inhibition was 7.7% (inactive).
Consider `COc1ccc(NC(=O)COC(=O)Cn2c(C)nc3ccccc32)cc1OC`, for which the fraction fluorescence in grains was 48.2 and the inhibition was -28% (inactive).
Take `CCN1C(=O)/C(=C2/Sc3ccc(OC)cc3N2C)SC1=Nc1ccc(C)cc1`: the fraction fluorescence in grains turned out to be 17.9 and the inhibition was -1.7% (inactive).
Regarding `O=C(c1ccccn1)c1ncc(C(F)(F)F)cc1Cl`, the fraction fluorescence in grains came to 11.8 and the inhibition was 69.6% (inactive).
Consider `Cc1cccc(NC(=O)CSc2nc3c(c(=O)[nH]2)CCCC3)c1C`, for which the fraction fluorescence in grains was found to be 17.3 and the inhibition was 10.8% (inactive).
On the same counts, the results for `CC(=O)NS(=O)(=O)c1ccc(NC(=S)NC(=O)C(C)(C)C)cc1` are 7.39 and 66.5% (inactive).
Regarding `CCC(c1nnnn1Cc1ccco1)N(Cc1cc2cc(OC)ccc2[nH]c1=O)C1CCCCC1` (stereo not drawn), the fraction fluorescence in grains came to 12.1 and the inhibition was 36.8% (inactive).
Consider `O=C(CSc1nnc(-c2cccs2)n1Cc1ccccc1)N1CCc2ccccc2C1`, for which the fraction fluorescence in grains is 52.6 and the inhibition was -33.1% (inactive).
In the same order, the values of `CCCC(=O)Nc1nc2ccc(NC(=O)c3cccnc3)cc2s1` are 48.5 and -19% (inactive).
As to `CCC(=O)Nc1nc2ccccc2n1Cc1ccccc1C`, the fraction fluorescence in grains was found to be 32.9 and the inhibition is 4.8% (inactive).
On the same counts, the results for `CCC(c1nnnn1Cc1ccco1)N(CCc1ccccc1)Cc1cc2cccc(C)c2[nH]c1=O` (stereo not drawn) are 4.66 and 75.8% (active).
In the same order, the values of `COc1ccccc1-c1nnc(SCC(=O)Nc2ccccc2)o1` are 4.28 and 73.5% (active).
In the same order, the values of `CCC(c1nnnn1Cc1ccco1)N(CCc1ccccc1)Cc1cc2ccc(OC)cc2[nH]c1=O` (stereo not drawn) are 19.4 and 46.6% (inactive).
Regarding `CCOc1ccc(N=Cc2c(O)n(-c3cccc(C)n3)c(=O)c3ccccc23)cc1`, the fraction fluorescence in grains amounted to 45.9 and the inhibition is -5.8% (inactive).
In the same order, the values of `Cc1cc(C)cc(NC(=O)c2cccc(NC(=O)C3C4CC5OC(=O)C3C5C4)c2)c1` (stereo not drawn) are 31 and -31.4% (inactive).
In the same order, the values of `CC1(C)CC(=O)C(C=NCCN2CCN(C(=S)Nc3cccc(Cl)c3)CC2)=C(O)C1` are 25.7 and 12.3% (inactive).
In the same order, the values of `Cc1cc(C)n(-c2c(F)c(F)c(COC(=O)c3ccccc3)c(F)c2F)n1` are 25.1 and -56.6% (inactive).
`CC(=O)N1CCN(c2cccc(C)c2C)CC1`: the fraction fluorescence in grains worked out at 46.1 and the inhibition was -25.4% (inactive).
In the same order, the values of `COc1ccc(NS(=O)(=O)c2ccc(NC(=O)C(C)(C(F)(F)F)C(F)(F)F)cc2)nn1` are 26.9 and -29.8% (inactive).
In the same order, the values of `CC(=O)NC(C)c1nc2ccccc2n1Cc1ccccc1F` (stereo not drawn) are 3.88 and 76.4% (active).
In the case of `CCOC(=O)CN1C(=O)C(=O)c2cc(C)ccc21`, the fraction fluorescence in grains stood at 50.7 and the inhibition was -31.2% (inactive).
On the same counts, the results for `CC1=C(C(N)=O)C(c2sccc2C)n2nnnc2N1` (stereo not drawn) are 60.2 and -59.3% (inactive).
Consider `COC(=O)C(C)Oc1ccc2c(-c3cccc([N+](=O)[O-])c3)cc(=O)oc2c1` (stereo not drawn), for which the fraction fluorescence in grains was 35.3 and the inhibition was 9.1% (inactive).
With `COc1cccc(OC)c1C(=O)Nc1ccc(N2CCCCC2)cc1`, the fraction fluorescence in grains is 19.3 and the inhibition is 18.4% (inactive).
In the case of `COc1ccccc1NC(=O)CSc1nnc(C)n1CC1CCCO1` (stereo not drawn), the fraction fluorescence in grains is 15.8 and the inhibition was 17.7% (inactive).
On the same counts, the results for `Cc1ccc(-c2cnc(NC(=O)CCC(=O)N(C)Cc3ccccc3)n2C)cc1` are 44.1 and -11.1% (inactive).
`C=CCn1c(-c2ccc3[nH]c(C)c(C)c3c2)n[nH]c1=S`: the fraction fluorescence in grains amounted to 89.3 and the inhibition is -112% (inactive).
In the same order, the values of `CCCCCCNC(=O)CSc1nccn1Cc1ccccc1` are 18.3 and 7.5% (inactive).
With `COc1ccc(OC)c(/C=N/NC(=O)CSc2nnc(C)n2-c2ccccc2)c1`, the fraction fluorescence in grains was determined as 32.4 and the inhibition is -7.5% (inactive).
In the same order, the values of `Cc1ccccc1CS(=O)(=O)CC1(O)CCN(C(=O)c2cccc(C(F)(F)F)c2)CC1` are 32.9 and 14.5% (inactive).
For the compound `CCC(=O)c1ccc(OCC(O)CN2CC(C)OC(C)C2)cc1` (stereo not drawn), the fraction fluorescence in grains was determined as 7.49 and the inhibition is 75% (active).
Regarding `CCSC(C)CC1C/C(=N/O)c2c(C)noc2C1` (stereo not drawn), the fraction fluorescence in grains came to 43.5 and the inhibition was -15.9% (inactive).
In the case of `CC(=O)c1cccc(NC(=O)c2ccncc2)c1`, the fraction fluorescence in grains stood at 33.8 and the inhibition is 20.4% (inactive).
In the same order, the values of `Cc1cc2cc(CN(Cc3cccs3)Cc3nnnn3CC3CCCO3)c(=O)[nH]c2cc1C` (stereo not drawn) are 18 and 47.9% (inactive).
On the same counts, the results for `COc1nc(-c2ccc(Cl)cc2)ccc1-c1noc(-c2cccs2)n1` are 28.7 and 4.7% (inactive).
For `Cn1cnc2c1c(=O)n(Cc1c(Cl)cccc1Cl)c(=O)n2C`, the fraction fluorescence in grains came to 24.1 and the inhibition was -22.3% (inactive).
Consider `CCOC(=O)Cc1csc(NC(=O)CSc2nnc(-c3cccnc3)n2Cc2ccco2)n1`, for which the fraction fluorescence in grains came to 20.9 and the inhibition was -18.9% (inactive).
On the same counts, the results for `COc1ccc2c3c(c(=O)oc2c1OCC(=O)C(C)(C)C)CCCC3` are 20.5 and -3.3% (inactive).

For orientation: inhibition means the relative decrease from the control value, in per cent.
